From PubChem BioAssay (EPA / NIEHS)
Several values for one entry are separate records, joined by “and”; a condition that tells them apart may be missing. Equal entries are not always repeated. More than one record can exist for a structure, and the calls need not agree. Activity calls are given as the source filed them. The calls were made as follows: active = hit-call score of the fitted dose curve at least 0.9, where 1 is the maximum; inactive = score below 0.9.

Key:
[1] = BSK_BF4T_SRB: Viability Assessment in the BioMAP Diversity Plus: BF4T Assay (AID 2284274); conditions: primary human bronchial epithelial cells with fibroblasts;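 as to AC50: total cell protein by sulforhodamine B staining as a cytotoxicity measure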
Method in brief: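 Co-culture of human bronchial epithelial cells and dermal fibroblasts (BioMAP BF4T) exposed 24 h. Total protein by sulforhodamine B staining (0.1% SRB after 10% TCA fixation, 560 nm) in parallel cultures; fitted vs DMSO.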

[2] = read-out: urokinase Plasminogen Activator (uPA), PLAU (gene 5328); assay: BSK_BF4T_uPA: BioMAP Diversity Plus: BF4T Assay for urokinase Plasminogen Activator (uPA) Biomarker Activity (AID 2284275); conditions: primary human bronchial epithelial cells with fibroblasts
Method in brief: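 Co-culture of human bronchial epithelial cells and dermal fibroblasts; uPA quantified by ELISA 24 hours after dosing, fitted relative to DMSO. Parallel SRB total-protein staining assessed overt cytotoxicity.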

[3] = read-out: Interleukin-8 (IL8), CXCL8 (gene 3576); assay: BSK_IMphg_IL8: BioMAP Diversity Plus: IMphg Assay for Interleukin-8 (IL8) Biomarker Activity (AID 2284277); conditions: primary human endothelial cells with macrophages
Method in brief: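 Co-culture of human venular endothelial cells and macrophages exposed to chemicals for 24 h; IL-8 quantified by ELISA and compared against the DMSO baseline, with SRB total-protein staining in parallel cultures for cytotoxicity.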

[4] = read-out: Intercellular Adhesion Molecule 1 (ICAM1), ICAM1 (gene 3383); assay: BSK_BE3C_ICAM1: BioMAP Diversity Plus: BE3C Assay for Intercellular Adhesion Molecule 1 (ICAM1) Biomarker Activity (AID 2284278); conditions: primary human bronchial epithelial cells
Method in brief: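 Human primary bronchial epithelial cultures; compound added; 24 h incubation; cell-surface ICAM-1 measured by ELISA; signal increase fitted relative to DMSO negative control.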

[5] = read-out: Interferon-inducible T-cell alpha chemoattractant (ITAC), CXCL11 (gene 6373); assay: BSK_BE3C_ITAC: BioMAP Diversity Plus: BE3C Assay for Interferon-inducible T-cell alpha chemoattractant (ITAC) Biomarker Activity (AID 2284279); conditions: primary human bronchial epithelial cells
Method in brief: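 ELISA read-out of I-TAC after 24 h chemical dosing of human lung primary bronchial epithelial cells; gain-of-signal fit vs DMSO baseline. Parallel SRB total-protein staining (0.1% SRB, 10% TCA fixation, 560 nm) assessed cytotoxicity.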

[6] = read-out: Interleukin-8 (IL8), CXCL8 (gene 3576); assay: BSK_BE3C_IL8: BioMAP Diversity Plus: BE3C Assay for Interleukin-8 (IL8) Biomarker Activity (AID 2284280); conditions: primary human bronchial epithelial cells
Method in brief: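 ELISA read-out of IL-8 in human lung bronchial epithelial primary cell cultures, 24 h post-dosing; endpoint analysed as signal increase relative to DMSO baseline.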

[7] = read-out: Epidermal growth factor receptor (EGFR), EGFR (gene 1956); assay: BSK_BE3C_EGFR: BioMAP Diversity Plus: BE3C Assay for Epidermal growth factor receptor (EGFR) Biomarker Activity (AID 2284281); conditions: primary human bronchial epithelial cells
Method in brief: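 Primary human lung bronchial epithelial cells; compound, 24 h; EGFR measured by ELISA; positive-direction fit vs DMSO baseline.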

[8] = read-out: KRT18 (gene 3875); assay: BSK_BE3C_Keratin818: BioMAP Diversity Plus: BE3C Assay for Keratin 818 Biomarker Activity (AID 2284282); conditions: primary human bronchial epithelial cells
Method in brief: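 Chemicals are added to human lung bronchial epithelial primary cells (BE3C system) and incubated 24 h. Keratin 8/18 is then measured by ELISA, with parallel SRB total-protein staining gauging overt cytotoxicity.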

[9] = read-out: Matrix Metallopeptidase 9 (MMP9), MMP9 (gene 4318); assay: BSK_BE3C_MMP9: BioMAP Diversity Plus: BE3C Assay for Matrix Metallopeptidase 9 (MMP9) Biomarker Activity (AID 2284283); conditions: primary human bronchial epithelial cells
Method in brief: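 Cells were dosed, incubated 24 h, then assayed for MMP-9 by ELISA; activity was fitted upward against DMSO. The system used human lung primary bronchial epithelial cells, with SRB total-protein staining run alongside for cytotoxicity.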

[10] = read-out: Plasminogen activator inhibitor-1 (PAI1), SERPINE1 (gene 5054); assay: BSK_CASM3C_PAI1: BioMAP Diversity Plus: CASM3C Assay for Plasminogen activator inhibitor-1 (PAI1) Biomarker Activity (AID 2284284); conditions: primary human coronary artery smooth muscle cells;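 also: PAI-1 protein level measured by ELISA 24 h after dosing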
[11] = read-out: Monocyte Chemoattractant Protein-1 (MCP1), CCL2 (gene 6347); assay: BSK_hDFCGF_MCP1: BioMAP Diversity Plus: hDFCGF Assay for Monocyte Chemoattractant Protein-1 (MCP1) Biomarker Activity (AID 2284285); conditions: primary human foreskin fibroblasts
Method in brief: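 Human foreskin fibroblasts (hDFCGF system) were exposed to compound and secreted MCP-1 was measured by ELISA after 24 hours. Activity was fitted relative to DMSO. Cytotoxicity was checked by SRB total-protein staining in parallel cultures.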

[12] = read-out: Vascular cell adhesion molecule 1 (VCAM1), VCAM1 (gene 7412); assay: BSK_IMphg_VCAM1: BioMAP Diversity Plus: IMphg Assay for Vascular cell adhesion molecule 1 (VCAM1) Biomarker Activity (AID 2284286); conditions: primary human endothelial cells with macrophages
Method in brief: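 Human venular endothelial cells co-cultured with macrophages; VCAM-1 quantified by ELISA 24 h after dosing, fitted in the positive direction against DMSO. Cytotoxicity was checked in parallel cultures by SRB total-protein staining (0.1% SRB after 10% TCA fixation, 560 nm).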

[13] = read-out: Intercellular Adhesion Molecule 1 (ICAM1), ICAM1 (gene 3383); assay: BSK_hDFCGF_ICAM1: BioMAP Diversity Plus: hDFCGF Assay for Intercellular Adhesion Molecule 1 (ICAM1) Biomarker Activity (AID 2284287); conditions: primary human foreskin fibroblasts
Method in brief: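 Primary human foreskin fibroblasts (hDFCGF system) dosed with chemical; ICAM-1 quantified by ELISA at 24 h relative to DMSO. Parallel SRB total-protein staining to assess overt cytotoxicity.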

[14] = read-out: CD40, CD40 (gene 958); assay: BSK_IMphg_CD40: BioMAP Diversity Plus: IMphg Assay for CD40 Biomarker Activity (AID 2284288); conditions: primary human endothelial cells with macrophages
Method in brief: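 Venular endothelial cells co-cultured with macrophages (human primary), CD40 measured by ELISA 24 h after dosing. Positive-direction fit vs DMSO baseline; cytotoxicity tracked by SRB total-protein staining in parallel cultures.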

[15] = read-out: TIMP metallopeptidase inhibitor 2 (TIMP2), TIMP2 (gene 7077); assay: BSK_hDFCGF_TIMP2: BioMAP Diversity Plus: hDFCGF Assay for TIMP metallopeptidase inhibitor 2 (TIMP2) Biomarker Activity (AID 2284289); conditions: primary human foreskin fibroblasts
Method in brief: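 Primary human foreskin fibroblasts in the hDFCGF system, dosed for 24 h; TIMP-2 level measured by ELISA, fitted in the positive direction against DMSO; cytotoxicity checked in parallel by sulforhodamine B total protein staining.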

[16] = read-out: E-selectin (Homo sapiens) (UniProt P16581); assay: BSK_IMphg_ESelectin: BioMAP Diversity Plus: IMphg Assay for Eselectin Biomarker Activity (AID 2284291); conditions: primary human endothelial cells with macrophages
Method in brief: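 Human venular endothelial cell–macrophage co-culture, E-selectin measured by ELISA 24 h after chemical dosing. Signal fitted in the positive direction against DMSO as negative control and baseline.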

[17] = read-out: Interleukin-1 alpha (IL1a), IL1A (gene 3552); assay: BSK_IMphg_IL1a: BioMAP Diversity Plus: IMphg Assay for Interleukin-1 alpha (IL1a) Biomarker Activity (AID 2284290); conditions: primary human endothelial cells with macrophages
Method in brief: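 Human venular endothelial cells co-cultured with macrophages, IMphg system. IL-1α is measured by ELISA 24 h after dosing and fitted in the positive direction against DMSO. Cytotoxicity is assessed by SRB staining of parallel cultures.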

[18] = BSK_IMphg_SRB: Viability Assessment in the BioMAP Diversity Plus: IMphg Assay (AID 2284292); conditions: primary human endothelial cells with macrophages;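 also: measured one day after compound addition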
Method in brief: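 Human venular endothelial cells with macrophages, 24 h after chemical dosing; total protein by 0.1% SRB staining after 10% TCA fixation, read at 560 nm. Positive-direction fitting versus DMSO baseline.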

Measured: AC50

E-selectin (Homo sapiens), sequence (P16581 whole entry, looked up): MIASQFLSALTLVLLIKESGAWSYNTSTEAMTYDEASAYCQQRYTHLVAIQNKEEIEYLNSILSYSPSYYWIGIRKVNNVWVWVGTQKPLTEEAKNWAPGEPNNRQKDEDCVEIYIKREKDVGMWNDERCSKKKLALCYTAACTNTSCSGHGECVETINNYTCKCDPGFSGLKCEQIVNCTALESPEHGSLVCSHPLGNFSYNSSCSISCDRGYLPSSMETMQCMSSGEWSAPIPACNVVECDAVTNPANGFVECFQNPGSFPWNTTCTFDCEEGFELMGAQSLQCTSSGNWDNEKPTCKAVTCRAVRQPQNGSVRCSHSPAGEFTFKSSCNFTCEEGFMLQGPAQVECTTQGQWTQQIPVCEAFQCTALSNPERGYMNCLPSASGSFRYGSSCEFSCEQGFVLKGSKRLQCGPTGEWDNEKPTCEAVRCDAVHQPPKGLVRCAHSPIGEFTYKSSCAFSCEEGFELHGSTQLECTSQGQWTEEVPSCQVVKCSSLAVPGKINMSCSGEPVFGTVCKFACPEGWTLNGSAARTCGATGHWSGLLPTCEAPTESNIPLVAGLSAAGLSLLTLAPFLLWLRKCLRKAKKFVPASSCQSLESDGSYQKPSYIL

NC(=O)C(F)(F)C(F)(F)C(F)(F)F
inactive: [1] | [2] | [3] | [4] | [5] | [6] | [7] | [8] | [9] | [10] | [11] | [12] | [13] | [14] | [15]

OCCCC(F)(F)C(F)(F)C(F)(F)C(F)(F)C(F)(F)C(F)(F)C(F)(F)C(F)(F)F
inactive: [3]
active: [1] 31.6 µM and 29.4 µM | [2] 22.5 µM and 19.4 µM | [4] 47 µM and 47.6 µM | [5] 50.2 µM and 51.8 µM | [6] 11.4 µM and 8.23 µM | [7] 33 µM and 21.3 µM | [8] 39.6 µM and 42.8 µM | [10] 48.3 µM and 45.4 µM | [11] 7.74 µM and 7.47 µM | [12] 18 µM and 17.8 µM | [13] 15.3 µM and 9.92 µM | [14] 10.1 µM and 10.9 µM | [15] 19 µM and 14.6 µM

O=S(=O)(OCC(F)(F)F)C(F)(F)C(F)(F)C(F)(F)C(F)(F)F
inactive: [1] | [2] | [3] | [4] | [5] | [6] | [7] | [8] | [10] | [11] | [12] | [13] | [14] | [15]

FC(F)(F)C(F)(F)C(F)(F)C(F)(F)C(F)(F)C(F)(F)CC[Si](Cl)(Cl)Cl
active: [11] 39.3 nM | [15] 519 nM
inactive: [1] | [2] | [3] | [4] | [5] | [6] | [7] | [8] | [10] | [11] | [12] | [13] | [14] | [15]

OCC(F)(F)C(F)(F)C(F)(F)CO
inactive: [1] | [2] | [3] | [4] | [5] | [6] | [7] | [8] | [10] | [11] | [12] | [13] | [14] | [15]

OC(O)C(F)(F)C(F)(F)F
inactive: [1] | [2] | [3] | [4] | [5] | [6] | [7] | [8] | [10] | [11] | [12] | [13] | [14] | [15] | [16]

O=C(O)C(F)(F)C(F)(F)C(F)(F)C(=O)O
inactive: [1] | [2] | [3] | [4] | [5] | [6] | [7] | [8] | [10] | [11] | [12] | [13] | [14] | [15]
active: [14] 43.1 µM

CN(C(=O)C(F)(F)C(F)(F)C(F)(F)F)[Si](C)(C)C
inactive: [1] | [2] | [3] | [4] | [5] | [6] | [7] | [8] | [10] | [11] | [12] | [13] | [14] | [15] | [17] | [18]

O=C(O)CCC(F)(F)C(F)(F)C(F)(F)C(F)(F)C(F)(F)C(F)(F)C(F)(F)F
active: [3] 1.98 µM and 2.14 µM | [5] 3.43 µM and 2.52 µM
inactive: [1] | [2] | [4] | [6] | [7] | [8] | [10] | [11] | [12] | [13] | [14] | [15]

NC(=O)C(F)(F)C(F)(F)C(F)(F)C(F)F
inactive: [1] | [2] | [3] | [4] | [5] | [6] | [7] | [8] | [10] | [11] | [12] | [13] | [14] | [15]

C=CC(=O)OCC(F)(F)C(F)(F)C(F)(F)COC(=O)C=C
active: [1] 43.4 µM and 47.1 µM | [2] 30 µM and 25.7 µM | [3] 50.7 µM and 45.9 µM | [4] 38.5 µM and 35.5 µM | [5] 45 µM and 43 µM | [6] 13.2 µM and 8.09 µM | [10] 46 µM and 48.8 µM | [11] 2.84 µM and 2.59 µM | [12] 35 µM and 40 µM | [13] 2.6 µM and 2.45 µM | [14] 22.6 µM and 23.9 µM
inactive: [7] | [8] | [15]

OCC(O)CC(F)(F)C(F)(F)C(F)(F)C(F)(F)F (configuration not stated)
inactive: [1] | [2] | [3] | [4] | [5] | [6] | [7] | [8] | [10] | [11] | [12] | [13] | [14] | [15] | [17] | [16]
